The list shows a part of the results. Results filed as inconclusive are left out. Unmarked numbers belong to inactive results. Activity calls are given as the source filed them. Calls come from the whole dose curve; as a rule, active = well fitted inhibition curve with a large enough effect; inconclusive = small, poorly fitted or top-dose-only effect, or another doubt; inactive = no such curve, though single readings can be large or run the other way.
Test: Cell Viability - CRE-beta lactamase CHO cell - 40 hr assay
Details: CRE-bla CHO viability, ATP luminescence; max response: hits give low values
Source text: NIH Chemical Genomics Center [NCGC] NIH Molecular Libraries Screening Centers Network [MLSCN] National Institutes of Environmental Health Sciences [NIEHS] National Toxicology Program [NTP] MLSCN Grant: 1X01MH079867-01 Assay Provider: Marshall W. Nirenberg, U.S. National Heart, Lung and Blood Institute NCGC Assay Overview: We have developed a 1536-well cell-based assay for quantitative high throughput screening (qHTS) against a number of cell lines to determine in vitro cytotoxicity of small molecules. This particular assay uses CRE-bla CHO cell line from Invitrogen.
NCGC Assay Protocol Summary: The CellTiter-Glo luminescent cell viability assay (Promega) is a homogeneous method to measure the number of viable cells in culture. The end point readout of this assay is based on quantitation of intracellular ATP, an indicator of metabolic activity, using the luciferase reaction. Luciferase catalyzes the oxidation of beetle Luciferin to oxyluciferin and light in the presence of ATP. The luminescent signal is proportional to amount of ATP present. Using the CellTiter-Glo luminescent cell viability assay, the amount of cellular ATP was measured in the CRE-bla CHO cell line with complete culture medium following compound treatment for 40 hours. The assay was performed in opaque white Kalypsys 1536-well plates. In the screen, tamoxifen was used as positive control. The selected compounds were measured for their ability to cause acute toxicity in the cell line, as reflected by a decrease in intracellular ATP levels, in a concentration-dependent manner. Data were normalized to the controls for basal activity (DMSO only) and 100% inhibition (100 uM tamoxifen). AC50 values were determined from concentration-response data modeled with the standard Hill equation. NCGC Assay Protocol Summary 1. Reagent; 5 uL; 2000 CHO cells/well 2. Time; overnight; 37 °C incubation 3. Compounds; 23 nL; 5.9 nM to 46 uM 4. Controls; 23 nL; Tamoxifen 4.5 nM to 92 uM 5. Time; 40 hr; 37 °C incubation 6. Reagent; 5 uL; CellTiter Glo reagent 7. Time; 20 min; Room Temperature 8. Detection; Luminescence; Viewlux plate reader Keywords: cell viability, cytotoxicity, CHO cell line, luminescence, MLSMR, MLSCN, NIH Roadmap, qHTS, NCGC

| Structure (SMILES) | max response [%] | Potency |
| --- | --- | --- |
| COc1ccc(CCNC(=O)CSc2nc(C)nc3c2oc2ccccc23)cc1OC | -16.6 |  |
| Cc1nn(-c2ccccc2)c2sc(C(=O)N(Cc3ccco3)C(C)C(=O)NC(C)(C)C)cc12 (stereo not given) |  | 12.6 µM (active) |
| Cc1nc(SCC(=O)Nc2cc(C)on2)c2c3c(sc2n1)CCCC3 | -15.8 |  |
| CC1CCc2sc3nc(N4CCN(CCO)CC4)n4ncnc4c3c2C1 (stereo not given) | -25.1 |  |
| CCc1nc(Nc2ccc3nccnc3c2)c2oc3ccccc3c2n1 | -16.6 |  |
